Screens from PubChem BioAssay.
Rab9 prom act: activators of Rab9 promoter | Huh7 Rab9 promoter-luciferase reporter, luminescence, 24 h | Potency, µM (top dose mostly 9.22 µM), inactives show top-dose activation, negative = inhibition, usual class: activators | 2.8% of 320,000 active | AID 485297; note: % of control where 0% means no effect; nearly all actives have a fitted effect of over 60% in size
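Quantitative HTS format; Huh7 Rab9-luciferase reporter cells (1500/well) receive compound 2 h post-plating, incubate 24 h at 37 °C, then get luciferase reagent for 10 min before luminescence reading.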
KinaseGlo FLuc: blocks Kinase-Glo luciferase, a counter-screen artifact | Kinase-Glo luciferase, ATP luminescence, 8 min | 0.28% of 200,000 active | Potency, µM (top dose mostly 38.3 µM), without a hit: top-dose activity change, negative = inhibition, actives largely listed as inhibitors | Q27757 | AID 1379; note: % is set by controls: 0 for no effect and ±100 for the full control effect; nearly all actives have a fitted effect of over 60% in size
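Compounds were added to a substrate mix at pH 7.2 (50 mM imidazole, 10 uM ATP, within the enzyme's linear range), followed by Kinase-Glo detection reagent; luminescence was measured after 8 minutes at ambient temperature.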
ELG1 genotoxic: induces genotoxicity in HEK293T cells with luciferase-tagged ELG1 | Potency, µM (top dose mostly 46 µM), without a hit: at the top dose activity change, positive = activation, hits mostly activators | 1.3% of 330,000 active | HEK293T ELG1-luciferase reporter, luminescence, 16 h; note: % of control where 0% means no effect; nearly all actives have a fitted effect of over 60% in size
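Quantitative HTS format in 1536-well plates. HEK293T ELG1-luciferase reporter cells receive test compound and are incubated 16 hr at 37 °C, 5% CO2; ONE-Glo added, 30 min room temperature, then luminescence read.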
NPC1 prom act: activates the NPC1 promoter; Huh7 NPC1 promoter luciferase reporter, 24 h; Potency, µM (doses to about 9.22 µM), for inactives: at the highest dose activation, most hits filed as activators; 2.4% of 320,000 active; note: % of control where 0% means no effect; nearly all actives have a fitted effect of over 60% in size
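Luciferase expression driven by the NPC1 promoter was measured in stably transfected Huh7 cells after a 24 h compound incubation, using a luciferase reagent and a luminescence read.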
FLuc counter: inhibits or activates purified firefly luciferase, miR-21 counter-screen; 6.9% of 360,000 active; purified FLuc, Km substrates, luminescence inhibition; Potency, µM (highest dose often 57.5 µM), for inactives: at the top dose activity change, negative = inhibition, actives largely listed as inhibitors; P08659;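 note: plate controls were vehicle for no effect and reference inhibitor for full effect; nearly all actives have a fitted effect of over 55% in size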
Target sequence (P08659 whole entry, looked up): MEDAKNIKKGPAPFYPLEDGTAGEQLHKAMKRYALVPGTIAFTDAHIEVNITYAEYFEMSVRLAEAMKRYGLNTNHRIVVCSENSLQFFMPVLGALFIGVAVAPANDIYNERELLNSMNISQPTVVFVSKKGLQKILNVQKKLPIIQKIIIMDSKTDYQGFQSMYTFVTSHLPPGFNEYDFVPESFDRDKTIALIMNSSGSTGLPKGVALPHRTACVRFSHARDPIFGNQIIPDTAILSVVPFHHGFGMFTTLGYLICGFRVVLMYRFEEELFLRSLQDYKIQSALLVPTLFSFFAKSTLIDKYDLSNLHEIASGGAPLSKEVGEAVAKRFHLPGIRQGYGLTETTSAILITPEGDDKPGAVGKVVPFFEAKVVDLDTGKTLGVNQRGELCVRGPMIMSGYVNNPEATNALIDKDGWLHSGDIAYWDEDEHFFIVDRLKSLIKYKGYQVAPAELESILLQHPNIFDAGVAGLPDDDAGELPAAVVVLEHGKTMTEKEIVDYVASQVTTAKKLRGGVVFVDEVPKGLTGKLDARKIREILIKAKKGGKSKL
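Biochemical qHTS of compounds, final roughly 60 µM downward over six points, against 10 nM purified firefly luciferase using Km concentrations of substrates (10 uM D-luciferin, 10 uM ATP) in Tris acetate pH 7.5 buffer; luminescence output.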
SMN2 splice up: enhancers of SMN2 splice variant expression. HEK293 SMN2-luciferase splicing reporter, luminescence, 30-36 h. Potency, µM (top dose mostly 46.1 µM), for inactives: top-dose activity change, positive = activation, actives largely listed as activators. 2.8% of 210,000 active. AID 1458; note: % of control where 0% means no effect; nearly all actives have a fitted effect of over 55% in size
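HEK293 cells carry an SMN2 […]–luciferase reporter in which exon 7 inclusion puts luciferase in frame. Cells were plated 10-12 h before compound addition, then incubated 30-36 h at 37C. ONE-Glo luminescence was read; sodium butyrate at 4.5 mM final served as control.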
The depositor's hits bear a star; ? = inconclusive; . = no result given; [ ] = another dose, or the depositor's remark. Sampled rows, rich in hits. Any-hit rate of the full collection: about 7.5%. Calls come from the whole dose curve; as a rule, active = well fitted curve in the direction sought with a large enough effect; inconclusive = small, poorly fitted or top-dose-only effect, or another doubt; inactive = no such curve, though single readings can be large; an effect the other way counts as inactive or inconclusive. Potency is the fitted concentration of half-maximal effect.

SMILES	Rab9 prom act	KinaseGlo FLuc	ELG1 genotoxic	NPC1 prom act	FLuc counter	SMN2 splice up
CCCCN(C(=O)NC(=O)Nc1nc2ccc(OC)cc2s1)S(C)(=O)=O	?	-25%	8.2µM*	?	24µM*	22µM*
Cc1ccnc(NC(=S)NC(=O)/C=C/c2ccccc2)c1	?	-2%	11%	?	-19%	15%
c1ccc(-c2cc3c(N4CCOCC4)ncnc3s2)cc1	-6%	3%	-8%	-3%	-13%	-9%
Cn1cc(-c2ccccc2C(=O)O)c(=O)c2cc(Cl)ccc21	2%[1.84 µM]	.	0%	-1%	0%	.
COc1ccc2nc(NC(=O)C3=NN(c4ccccc4)C(=O)CC3)sc2c1	1%	0%	1%	-4%	?	7%
CCC(CO)Nc1ncnc2c1cnn2-c1ccc(C)cc1 (centres undefined)	.	.	.	.	3.4µM*	.
COc1ccc(/C=N/Nc2nc(-c3ccc(C)cc3)c(NC(C)=O)s2)cc1OC	-3%	.	?	-2%	3µM*	.
Cc1ccc(C(=O)N/N=C/c2cc(Br)ccc2O)cn1	-35%	.	11%	-29%	13µM*	.
COc1ccc(C(=O)O/N=C(\N)c2ccc(OC)c(OC)c2)c(OC)c1	24%	.	?	24%	?	.
O=C(Nc1ccn(Cc2ccccc2F)n1)c1ccc(COc2cccc(Br)c2)cc1	1.8µM*	18%	?	1.6µM*	6.7µM*	?
CCOc1cc(-c2cc(-c3ccccc3)nc(N)c2C#N)ccc1O	-3%	4%	?	-1%	-18%	?
NC(=O)COC(=O)c1sc2ccccc2c1Cl	-1%	-2%	1%	4%	?	12%
Cc1[nH]c2ccccc2c1N=Nc1cccc(C(=O)O)c1	2.2µM*	5%	19%	3.2µM*	11µM*	13µM*
CCSc1nsc(NC(=O)Nc2cccc(F)c2)n1	-23%	.	-1%	-7%	19µM*	.
O=C(CSCC(=O)Nc1nc(-c2ccc3c(c2)OCO3)cs1)Nc1nccs1	25%	.	0%	25%	?	.
CCC(=O)N1CC2(CC(c3cccc(NC(=O)COc4ccc(Cl)cc4)c3)=NO2)C[C@@H]1C(N)=O (some centres undefined)	-2%	.	-3%	2%	17µM*	.
O=c1c2ccccc2cnn1-c1ccc(Cl)nn1	16%	-5%	11%	11%	-19%	-6%
Cc1nc(-c2ccccn2)sc1C(=O)Nc1ccc(F)cc1F	4µM*	-3%	?	10%	-16%	8%
Cc1oc2ncn(C)c(=O)c2c1C(=O)NCCCN1CCCCC1C (centres undefined)	.	.	.	.	-5%	.
O=C(Nc1ccccc1)Nc1nc(-c2ccc(F)cc2)cs1	6%	0%	2%	-4%	-1%	-25%
O=[N+]([O-])c1cccc(S(=O)(=O)NCC2CC3CCC2C3)c1 (centres undefined)	-1%[1.84 µM]	.	1%	1%	-2%	.
CC1CSC(N(C(=O)c2ccc(S(C)(=O)=O)cc2)c2ccc(Cl)cc2)=N1 (centres undefined)	1%	.	-6%	-2%	1%	.
Cc1cc(-c2ccccc2)n2nc(-c3cccc(Br)c3)cc2n1	.	.	.	.	0%	-20%
CCN(CCn1cccn1)C(=O)c1cc(COc2cc(C)ccc2C)on1	3.5µM*	.	?	3.5µM*	9.5µM*	.
O=C(OCc1nnc(-c2ccccc2)o1)c1cc(S(=O)(=O)N2CCOCC2)ccc1F	0%	.	5%	-2%	4%	.
SMILES	Rab9 prom act	KinaseGlo FLuc	ELG1 genotoxic	NPC1 prom act	FLuc counter	SMN2 splice up
O=c1c2c3c(sc2nc(NCCO)n1CCc1ccccc1)CCCCC3	-6%	-2%	0%	-17%	?	-3%
O=C(COc1cccc(C(F)(F)F)c1)N1CCN(c2ccc(O)cc2)CC1	-3%	1%	-11%	1%	-11%	-15%
COC(=O)c1sccc1NC(=O)c1ccc2c(c1)OCO2	-2%	-4%	3%	0%	6%[2.3 µM]	27%
O=C(CSc1nnc(-c2ccccc2F)o1)N1CCNC1=O	3.2µM*	.	?	2.5µM*	13µM*	.
Cn1ccsc1=NC(=O)c1cc(S(=O)(=O)N2CCOCC2)ccc1F	2%	.	-6%	-3%	-2%	.
Cc1cccc2cc(/C=C3\N=C(c4ccccc4)OC3=O)c(N3CCOCC3)nc12	0%	-2%	-2%	-5%	3%	-6%
Cc1cc(C)n2nc(-c3ccc(Br)cc3)cc2n1	?	.	?	3.5µM*	2.7µM*	.
Cc1ccc2c(c1)c1c(n2C)-c2[nH]ncc2CC1	23%	-3%	12%	7%	13µM*	13%
COc1cc(Nc2nc(-c3ccccc3)c3cc(C)ccc3n2)cc(OC)c1OC	2%	-2%	-2%	-4%	17µM*	15%
COc1ccccc1/C=C\C(=O)NCC(=O)N/N=C(/C)c1cccc([N+](=O)[O-])c1	-3%	.	-2%	0%	-4%	.
O=C(Nc1cc2nn(-c3ccccc3)nc2cc1Cl)c1ccco1	3.5µM*	-1%	9.2µM*	4µM*	?	11µM*
N#CC1=C2C=Cc3ccccc3N2CCCC1=O	2.8µM*	-15%	?	2.2µM*	11µM*	23%
O=[N+]([O-])c1ccccc1/C=C/C=N/N1CCCCC1	2.2µM*	-3%	4.6µM*	?	11µM*	16µM*
Cc1ccccc1OCc1ccc(C(=O)N2CC(C)OC(C)C2)o1 (centres undefined)	3%	.	-3%	5%	0%	.
CSc1ccc(C(=O)/C=C/c2ccc(N)cc2)cc1	3.2µM*	-25%	13µM*	?	0.76µM*	14µM*
C(#CC1CCCC1)c1ccc2c(c1)COc1c3ccccc3nn1-2	1µM*	.	?	0.89µM*	3µM*	.
O=c1c2ccccc2cnn1-c1ccc2ccccc2c1	1.8µM*	-29%	?	1.4µM*	1.2µM*	5µM*
COC(=O)c1cccc(NC(=O)c2ccco2)c1	13%	-2%	0%	14%	-18%	?
Cn1c(=O)oc2cc(S(=O)(=O)CCC(=O)NCc3ccc(Cl)cc3)ccc21	.	.	.	.	-2%	.
Cc1cccc(Oc2ccc(Cl)cc2N)c1	23%	-2%	2%	14%	17µM*	17%
O=C(Cn1cc(S(=O)(=O)N2CCCC2)c(S(=O)(=O)N2CCCC2)c1)NCc1ccco1	-2%	.	-1%	-5%	2%	.
c1ccc(OCCOc2ncnc3sccc23)cc1	2.8µM*	-6%	16µM*	26%	?	?
Cc1c(C(=O)Nc2ccc(F)cc2F)oc2ccc3c(c12)C(=O)CC(C)(C)O3	.	.	.	.	1.1µM*	.
Cc1cc(C(=O)Nc2cccc(O)c2)c(C)o1	-3%	-5%	?	7%	?	23%
O=C(CSc1nnc(Nc2ccccc2)s1)NC1CC1	0%	.	5%	0%	?	.
Cn1c(NC(=O)CCc2ccccc2)cc(=O)n(C)c1=O	2.8µM*	-6%	16µM*	?	13µM*	?
S=C(Nc1nc2c(s1)CCCC2)NC1CC1	2.5µM*	.	?	?	12µM*	.
Cc1csc(Nc2ccc(C(=O)O)cc2)n1	16%	.	6%	20%	?	.
